The nature of assay [1]: qHTS assay to identify small molecule that activate the aryl hydrocarbon receptor (AhR) signaling pathway - cell viability counter screen (AID 743086).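 Further: HepG2 liver cells carrying the AhR DRE luciferase reporter; series mostly up to about 70 µM; nearly all actives have a fitted effect of over 45% in size.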 The method, boiled down:
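Cytotoxicity counter screen: CellTiter-Fluor signal (30 min, 37 C) in 4000 HepG2 cells/well carrying the DRE-luciferase reporter, following 24 h compound exposure at 37 C.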

The nature of assay [2]: qHTS assay to identify small molecule antagonists of the peroxisome proliferator-activated receptor gamma (PPARg) signaling pathway - cell viability counter screen (AID 743194). Further: nearly all actives have a fitted effect of over 55% in size. The following applies: Potency: co-treated with 50 nM rosiglitazone. In a few lines: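 Viability was measured as CellTiter-Glo luminescence in GeneBLAzer PPARg UAS-bla HEK293H cells. These cells had been exposed 17 h at 37 C to compounds together with rosiglitazone at 50 nM final, with the beta-lactamase readout taken in the same wells.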
Background: qHTS replaces the single test concentration by a dilution series.

Assay [3] in a line: qHTS assay for small molecule agonists of the antioxidant response element (ARE) signaling pathway - cell viability counter screen (AID 743203; calls by dose curve; further: nearly all actives have a fitted effect of over 55% in size). The method, boiled down: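 CellSensor ARE-bla HepG2 cells, 2,000 per well, rested 5 hrs at 37C/5% CO2, then exposed to compound in DMSO for 16 hrs; viability read as CellTiter-Glo luminescence after 30 min at room temperature, in the reporter wells.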

Assay [4] can be described thus: qHTS assay for small molecule activators of the heat shock response signaling pathway - cell viability counter screen (AID 743209). Further: nearly all actives have a fitted effect of over 50% in size. In a few lines:
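CellSensor HSE-bla HeLa cells, plated overnight at 37 C/5% CO2, were exposed to compounds in DMSO for 5 h at 37 C. Viability was then read in the same wells by CellTiter-Glo luminescence after 30 min at room temperature.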

A short description of assay [5]: qHTS assay for small molecule activators of the heat shock response signaling pathway (AID 743210; active means well fitted activation curve with a large enough effect in the signal ratio in the repeat runs, with a control signal flat, not every such curve was filed as active; the % refers to the signal ratio;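 further: HeLa cells with beta-lactamase reporter driven by heat shock elements; series mostly up to about 63 µM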). In a few lines: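 In HSE-bla HeLa cells, 5 h compound incubation (37 C) precedes addition of LiveBLAzer B/G substrate; after 2.5 h at room temperature, fluorescence intensity indicates reporter induction.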
Assay [6] can be described thus: qHTS assay to identify small molecule agonists of the peroxisome proliferator-activated receptor delta (PPARd) signaling pathway - cell viability counter screen (AID 743211). Further: nearly all actives have a fitted effect of over 55% in size. Further: potency means the concentration at half of the fitted maximal effect. The method, boiled down:
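Viability was measured as CellTiter-Glo luminescence (30 min, room temperature) in the same wells as the beta-lactamase readout. GeneBLAzer PPARd UAS-bla HEK293H cells received compound after 5 h plating and were incubated 17 h at 37 C.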

In assay [7] the target is Peroxisome proliferator-activated receptor delta (Homo sapiens) (UniProt Q03181). Description: qHTS assay to identify small molecule agonists of the peroxisome proliferator-activated receptor delta (PPARd) signaling pathway (AID 743212; calls by dose curve). The method, boiled down: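 HEK293H UAS-bla reporter cells, human PPARd system; compounds delivered in DMSO after 5 h plating, then at 37 C. Beta-lactamase FRET read, 2 h RT substrate step.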
Chain of Peroxisome proliferator-activated receptor delta (Homo sapiens) (Q03181 whole entry, looked up): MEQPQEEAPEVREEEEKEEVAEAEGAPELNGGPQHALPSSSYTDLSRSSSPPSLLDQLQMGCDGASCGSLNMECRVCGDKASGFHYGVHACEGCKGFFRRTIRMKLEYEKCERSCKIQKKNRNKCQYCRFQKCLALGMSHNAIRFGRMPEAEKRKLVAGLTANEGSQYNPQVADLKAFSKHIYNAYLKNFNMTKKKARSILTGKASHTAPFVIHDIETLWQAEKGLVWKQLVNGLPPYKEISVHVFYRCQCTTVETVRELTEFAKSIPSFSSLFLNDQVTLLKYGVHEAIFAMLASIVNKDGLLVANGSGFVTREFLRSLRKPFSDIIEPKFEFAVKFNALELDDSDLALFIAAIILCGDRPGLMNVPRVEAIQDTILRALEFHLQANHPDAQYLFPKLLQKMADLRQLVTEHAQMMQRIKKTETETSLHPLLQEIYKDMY

For assay [8] the target is unchanged. Description: qHTS assay to identify small molecule antagonists of the peroxisome proliferator-activated receptor delta (PPARd) signaling pathway (AID 743215; active means well fitted inhibition curve with a large enough effect in the signal ratio in the repeat runs, not every such curve was filed as active; the % refers to the signal ratio;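 further: cells stimulated with agonist L165041 at 300 nM final during compound exposure; series mostly up to about 62 µM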). In a few lines: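 PPARd UAS-bla HEK293H cells were pre-incubated 5 h at 37 C, then given test compounds in DMSO plus agonist L165041 (300 nM final). After 17 h at 37 C, beta-lactamase FRET substrate was added; fluorescence read after 2 h at room temperature.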

The nature of assay [9]: qHTS assay to identify small molecule agonists of the farnesoid-X-receptor (FXR) signaling pathway - cell viability counter screen (AID 743218). Further: nearly all actives have a fitted effect of over 45% in size. The method, boiled down:
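FXR-UAS-bla HEK 293T cells, plated 5 h at 37 C, were exposed to compounds for 16 h at 37 C. CellTiter-Glo was then added to the same wells as the bla readout; luminescence read after 30 min at room temperature.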

Assay [10] has as its target Bile acid receptor (Homo sapiens) (UniProt Q96RI1). Description: qHTS assay to identify small molecule agonists of the farnesoid-X-receptor (FXR) signaling pathway (AID 743220; active means well fitted activation curve with a large enough effect in the signal ratio in the repeat runs, not every such curve was filed as active; the % refers to the signal ratio). In a few lines: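 Beta-lactamase reporter under UAS control in GeneBLAzer FXR HEK 293T cells (5000/well) measured with LiveBLAzer FRET substrate after 2 h at room temperature. Compound exposure lasted 16 h at 37C.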

Assay [11] in a line: qHTS assay to identify small molecule antagonists of the farnesoid-X-receptor (FXR) signaling pathway - cell viability counter screen (AID 743221; active means well fitted cell-killing curve with a large enough effect in the repeat runs, not every such curve was filed as active; further: nearly all actives have a fitted effect of over 50% in size). In a few lines:
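Cytotoxicity counter screen run in the FXR-bla reporter wells: HEK 293T cells exposed to compound with 50 uM (final) chenodeoxycholic acid for 16 h, 37 C, then viability measured by CellTiter-Glo luminescence after 30 min, room temperature.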

A short description of assay [12]: qHTS assay to identify small molecule agonists of the vitamin D receptor (VDR) signaling pathway - cell viability counter screen (AID 743224). Further: series mostly up to about 63 µM; nearly all actives have a fitted effect of over 50% in size. The method, boiled down:
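VDR-bla cells were preincubated 4 h at 37C/5% CO2, then exposed to compounds for 16 h. After the 2 h room-temperature bla FRET read, CellTiter-Glo was added to the same wells and luminescence read after 30 min.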

Assay [13] can be described thus: qHTS assay for small molecule agonists of the antioxidant response element (ARE) signaling pathway (AID 743202; active means well fitted activation curve with a large enough effect in the signal ratio in the repeat runs, not every such curve was filed as active; the % refers to the signal ratio; further: potency means the concentration at half of the fitted maximal effect). In a few lines:
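An ARE-responsive beta-lactamase gene stably integrated in HepG2 cells serves as reporter. After 5 h plating and 16 h compound incubation at 37 C, fluorescence of the B/G FRET substrate was measured.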

The nature of assay [14]: qHTS assay to identify small molecule antagonists of the peroxisome proliferator-activated receptor delta (PPARd) signaling pathway - cell viability counter screen (AID 743213). Further: nearly all actives have a fitted effect of over 50% in size. The method, boiled down:
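HEK293H cells with the PPARd UAS-bla reporter, co-treated 17 h at 37 C with compounds and L165041 (300 nM final), were lysed with CellTiter-Glo. Luminescence indicated viable cell content.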

Assay [15] addresses Vitamin D3 receptor (Homo sapiens) (UniProt P11473). Description: qHTS assay to identify small molecule antagonists of the vitamin D receptor (VDR) signaling pathway (AID 743223; active means well fitted inhibition curve with a large enough effect in the signal ratio in the repeat runs, not every such curve was filed as active; the % refers to the signal ratio). The method, boiled down:
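Antagonist mode: compound added to VDR-bla cells alongside agonist 1alpha,25-dihydroxyvitamin D3 (3 nM final), incubation 16 h at 37C. Read-out is LiveBLAzer FRET fluorescence, 2 h at room temperature.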

Assay [16] has as its target Bile acid receptor (Homo sapiens) (UniProt Q96RI1). Description: qHTS assay to identify small molecule antagonists of the farnesoid-X-receptor (FXR) signaling pathway (AID 743217; active means well fitted inhibition curve with a large enough effect in the signal ratio in the repeat runs, not every such curve was filed as active; the % refers to the signal ratio). The method, boiled down:
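FXR-UAS-bla HEK 293T cells pre-incubated 5 h at 37 °C, then exposed to compounds with chenodeoxycholic acid (50 uM final) for 16 h at 37 °C. Beta-lactamase reporter read by LiveBLAzer B/G FRET substrate fluorescence after 2 h at room temperature.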

For assay [17], the target named is Vitamin D3 receptor (Homo sapiens) (UniProt P11473). Description: qHTS assay to identify small molecule agonists of the vitamin D receptor (VDR) signaling pathway (AID 743222; calls by dose curve). In a few lines: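 VDR-bla cells were plated 4 h at 37C/5% CO2, then exposed to compounds in DMSO for 16 h. After LiveBLAzer B/G FRET substrate addition and 2 h at room temperature, beta-lactamase reporter fluorescence was read.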
Chain of Vitamin D3 receptor (Homo sapiens) (P11473 whole entry, looked up): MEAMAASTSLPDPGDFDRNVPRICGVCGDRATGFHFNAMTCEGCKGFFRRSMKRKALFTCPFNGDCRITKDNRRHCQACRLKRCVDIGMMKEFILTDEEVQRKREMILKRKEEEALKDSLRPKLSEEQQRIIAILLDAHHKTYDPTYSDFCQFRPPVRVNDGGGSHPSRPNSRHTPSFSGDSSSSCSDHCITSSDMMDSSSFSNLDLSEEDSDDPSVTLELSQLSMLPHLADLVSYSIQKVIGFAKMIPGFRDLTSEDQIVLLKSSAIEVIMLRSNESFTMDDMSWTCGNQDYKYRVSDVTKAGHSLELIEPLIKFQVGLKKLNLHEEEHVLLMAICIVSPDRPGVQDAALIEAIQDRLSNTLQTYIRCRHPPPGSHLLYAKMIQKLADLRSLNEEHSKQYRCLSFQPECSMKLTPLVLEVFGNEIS

The target in assay [18] is Peroxisome proliferator-activated receptor gamma (Homo sapiens) (UniProt P37231). The assay can be described thus: qHTS assay to identify small molecule antagonists of the peroxisome proliferator-activated receptor gamma (PPARg) signaling pathway (AID 743191; calls by dose curve; further: nearly all actives have a fitted effect of over 30% in size; further: potency means the concentration at half of the fitted maximal effect). The method, boiled down: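 Beta-lactamase reporter under UAS control in HEK293H PPARg-bla cells; compound treatment 17 h at 37C. Read-out: fluorescence intensity after 1 h room-temperature incubation with LiveBLAzer B/G FRET substrate.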
Chain of Peroxisome proliferator-activated receptor gamma (Homo sapiens) (P37231 whole entry, looked up): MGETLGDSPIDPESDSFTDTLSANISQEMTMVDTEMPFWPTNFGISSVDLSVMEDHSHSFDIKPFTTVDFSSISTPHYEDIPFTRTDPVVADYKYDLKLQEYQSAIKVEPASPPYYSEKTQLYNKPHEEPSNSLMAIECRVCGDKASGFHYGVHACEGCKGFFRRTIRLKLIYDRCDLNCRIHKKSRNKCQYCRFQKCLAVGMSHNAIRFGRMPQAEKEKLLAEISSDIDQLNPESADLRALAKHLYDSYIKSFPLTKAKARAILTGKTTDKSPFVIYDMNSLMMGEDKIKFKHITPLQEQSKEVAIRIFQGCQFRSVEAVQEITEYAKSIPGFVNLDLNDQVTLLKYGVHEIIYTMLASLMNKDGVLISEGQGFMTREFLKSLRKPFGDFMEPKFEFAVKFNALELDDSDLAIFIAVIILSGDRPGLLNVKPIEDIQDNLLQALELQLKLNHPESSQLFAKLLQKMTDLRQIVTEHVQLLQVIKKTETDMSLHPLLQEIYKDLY

Records with an inconclusive call do not appear. Active and inactive are the calls of the source. Unless noted, the call rests on the fitted dose curve; in most records, active means well fitted curve in the direction sought with a large enough effect in the repeat runs; inconclusive means weak or mixed curves; inactive means no such curve, though single readings can be large; an effect the other way counts as inactive or inconclusive.

Chain of Bile acid receptor (Homo sapiens) (Q96RI1 whole entry, looked up): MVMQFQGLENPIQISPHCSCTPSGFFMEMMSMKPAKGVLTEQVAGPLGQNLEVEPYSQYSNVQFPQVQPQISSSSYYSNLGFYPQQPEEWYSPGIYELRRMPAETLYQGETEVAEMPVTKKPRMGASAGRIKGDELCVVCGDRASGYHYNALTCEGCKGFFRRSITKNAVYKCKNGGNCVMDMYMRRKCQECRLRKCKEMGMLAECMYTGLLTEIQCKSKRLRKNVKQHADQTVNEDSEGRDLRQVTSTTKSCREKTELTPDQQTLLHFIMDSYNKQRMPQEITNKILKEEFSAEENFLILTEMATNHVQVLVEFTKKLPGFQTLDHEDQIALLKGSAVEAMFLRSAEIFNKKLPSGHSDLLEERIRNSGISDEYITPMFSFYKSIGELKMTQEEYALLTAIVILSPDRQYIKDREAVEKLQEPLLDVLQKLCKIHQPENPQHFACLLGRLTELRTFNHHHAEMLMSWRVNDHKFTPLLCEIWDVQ

For the compound `CCN(CC)C(=O)[C@@H]1C=C2c3cccc4[nH]cc(c34)C[C@H]2N(C)C1`, the compound was classed as inactive in [1], in assay [5], in assay [7], in assay [8], in [10] and in assay [11]. The Potency entry in assay [2], in assay [3], in assay [4], in assay [6], in assay [9] and in assay [12] was “inactive” throughout.
On to `COC(=O)COc1ccc(Cl)cc1Cl`, for which the compound was called inactive in assay [1], in [5], in assay [7], in assay [14], in assay [8] and in [15]. In addition, the Potency entry in [2], in [13], in [3], in assay [4], in [6] and in assay [9] was “inactive” in each case. For the same compound, the Potency result in [12] was “inactive”.
On to `O=C1OC(CCN2CCCCC2)OC1(c1ccccc1)c1ccccc1` (centres undefined), for which the Potency entry in assay [2], in assay [6], in assay [16], in assay [9] and in assay [12] was “inactive” in each case. Further, the Potency in [13] is 23.7 µM (active). Further, the outcome in [14], in [11], in assay [17] and in assay [15] was inactive.
`CN1CCC(N(Cc2ccccc2)c2ccccc2)CC1`: the Potency entry in assay [18], in assay [3], in assay [4] and in assay [12] was “inactive” in each case. For the same compound, the outcome in [5], in assay [7], in assay [11], in assay [17] and in assay [15] was inactive. Also, in [6], the Potency was 26.6 µM (active).
For `Cc1ccccc1CO[C@@H]1C[C@@]2(C(C)C)CC[C@]1(C)O2`, the call in assay [1], in [5], in [7], in assay [14], in [8] and in [11] was inactive. The outcome in assay [17] and in assay [15] was inactive. Also, the Potency entry in assay [18], in assay [13], in assay [4], in assay [6], in assay [9] and in assay [12] was “inactive” in each case.
Regarding `c1ccc(N2CCNCC2)cc1`, the Potency entry in [2], in [3], in assay [4], in [6], in assay [16] and in assay [9] was “inactive” throughout. Besides, the Potency entry in assay [12] was “inactive”. Also, the compound was called inactive in assay [14], in [10], in assay [11], in assay [17] and in [15].
In the case of `ClCCCN1CCN(c2cccc(Cl)c2)CC1`, the Potency entry in assay [18], in assay [3], in assay [4], in [6] and in [12] was “inactive” throughout. The Potency in [13] was 6.68 µM (active). The compound was classed as inactive in assay [5], in assay [7], in assay [14], in assay [8] and in assay [11].
With `CCOC(=O)C(c1c(O)c2ccccc2oc1=O)c1c(O)c2ccccc2oc1=O`, in assay [18], the Potency was 7.5 µM (active). In addition, the Potency result in assay [2], in assay [3], in assay [4], in [6], in assay [9] and in [12] was “inactive” in each case. The outcome in assay [5], in assay [7], in assay [14], in [8] and in assay [11] was inactive.
As for `CN1C[C@@H](NS(=O)(=O)N(C)C)C[C@@H]2c3cccc4c3c(cn4C)C[C@H]21`, the Potency entry in [2], in assay [4], in assay [6], in assay [9] and in [12] was “inactive” in each case. Besides, the compound was called inactive in [5], in [7], in assay [14], in assay [11] and in [17].

Values taken from PubChem BioAssay (Tox21).
